outcome, Potency and max activation data for seven molecules are collected here from PubChem BioAssay (Tox21).

Experiment [1] addresses Thyrotropin receptor (Homo sapiens) (UniProt P16473). Description: qHTS assay to identify small molecule antagonists of the thyroid stimulating hormone receptor (TSHR) signaling pathway (AID 1259385; calls by dose curve; also: nearly all actives have a fitted effect of over 20% in size). A digest of the protocol:
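TSHR-HEK293 cells (800/well) plated 18 h, then compounds with Ro20-1724 and TSH at 1.5 ng/mL final, 30 min at room temperature. cAMP quantified by HTRF (cAMP-d2/anti-cAMP-cryptate, 1 h); 15 concentrations in triplicate.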
For orientation: qHTS replaces the single test concentration by a dilution series.

Experiment [2] can be described thus: qHTS assay to identify small molecule agonists of the estrogen receptor alpha (ER-alpha) signaling pathway in the presence of an antagonist - cell viability counter screen (AID 1259386).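 Also: series mostly up to about 92 µM; cells exposed to compounds for 22 h at 37 °C before the viability read; nearly all actives have a fitted effect of over 30% in size.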 The essentials: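 ICI-182,780 at 10.0nM final accompanies the compound titration (15 concentrations, 22hr, 37C) on VM7Luc4E2 cells. The CellTiter-Fluor fluorescence readout runs in the same wells as the luciferase assay.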

The target in experiment [3] is Progesterone receptor (Homo sapiens) (UniProt P06401). Kind of experiment: qHTS assay to identify small molecule agonists of the progesterone receptor (PR) signaling pathway (AID 1346784; calls by dose curve; also: nearly all actives have a fitted effect of over 30% in size). A digest of the protocol: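 HEK 293T PR-UAS-bla reporter cells, 2% charcoal-stripped FBS; 6 hr settle at 37C/5% CO2, compound (DMSO) 16 hr, LiveBLAzer B/G FRET substrate 2 hr RT, fluorescence intensity read.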

The target is the same in experiment [4]. Description: qHTS assay to identify small molecule antagonists of the progesterone receptor (PR) signaling pathway (AID 1346795; active = well fitted inhibition curve with a large enough effect in the signal ratio in the repeat runs, not every such curve was filed as active; the % refers to the signal ratio; also: potency is read from the fitted curve at half-maximal effect). The essentials:
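Beta-lactamase reporter, HEK293T PR-UAS-bla line; 2% charcoal-stripped FBS; 6 hr pre-incubation, 37C/5% CO2. Compound + R5020 1 nM final, 16 hr. LiveBLAzer B/G FRET substrate, 2 hr RT; fluorescence intensity read.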

A short description of experiment [5]: qHTS assay to identify small molecule antagonists of the progesterone receptor (PR) signaling pathway - cell viability counter screen (AID 1346798). Also: nearly all actives have a fitted effect of over 50% in size. Also: potency is read from the fitted curve at half-maximal effect. A digest of the protocol: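 Luminescence readout (CellTiter-Glo, 30 min, RT) of viability in PR-UAS-bla HEK293T cells exposed to compound and R5020 agonist for 16 hr at 37C, 5% CO2; run in the same wells as the beta-lactamase reporter read.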

Experiment [6] in a line: qHTS assay to identify small molecule agonists of the progesterone receptor (PR) signaling pathway - cell viability counter screen (AID 1346799; calls by dose curve; also: nearly all actives have a fitted effect of over 45% in size; also: potency is read from the fitted curve at half-maximal effect). A digest of the protocol:
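HEK293T PR-UAS-bla, 3,000 cells/well, 2% charcoal-stripped FBS; 6 h settle, compound 16 h at 37C/5% CO2; LiveBLAzer 2 h RT, then CellTiter-Glo 30 min RT, luminescence read.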

Experiment [7] can be described thus: qHTS assay to identify small molecule antagonists of the TGF-beta/Smad signaling pathway - cell viability counter screen (AID 1346824). Also: nearly all actives have a fitted effect of over 50% in size. The essentials: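 SBE-bla HEK 293T cells, incubated overnight, then compound plus 0.25 ng/mL TGF-beta1 (stock added) for 5 hr at 37 C. Viability was read in the same wells by CellTiter-Glo luminescence after 30 min at room temperature.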

A short description of experiment [8]: qHTS assay to identify small molecule agonists of the TGF-beta/Smad signaling pathway - cell viability counter screen (AID 1346829). Also: top concentration of the series differs between compounds; nearly all actives have a fitted effect of over 45% in size. The essentials: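 Compound-treated SBE-bla HEK 293T cells (5 hr, 37 C) were assessed for viability with CellTiter-Glo in parallel with the reporter read.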
Experiment [9] is described as follows: qHTS assay to identify small molecule agonists of the TGF-beta/Smad signaling pathway (AID 1346859; active = well fitted activation curve with a large enough effect in the signal ratio in the repeat runs, not every such curve was filed as active; the % refers to the signal ratio; also: series mostly up to about 77 µM). A digest of the protocol:
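Read-out: fluorescence at 460 and 530 nm (405 nm excitation) after a 2 hr room-temperature incubation with beta-lactamase FRET substrate. SBE-bla HEK 293T cells had been treated with test compounds for 5 hr at 37 C.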

For experiment [10], the target named is Thyrotropin-releasing hormone receptor (Homo sapiens) (UniProt P34981). Kind of experiment: qHTS assay to identify small molecule antagonists of the thyrotropin-releasing hormone receptor (TRHR) signaling pathway (AID 1346877; active = well fitted inhibition curve with a large enough effect in the repeat runs, not every such curve was filed as active; also: series mostly up to about 51 µM). The essentials:
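Screening used HEK293 cells engineered with TRHR, with a brief 5 min room-temperature compound exposure preceding addition of TRH to 1 nM. The read-out was kinetic calcium-dye fluorescence, concentration-response from 15 doses in triplicate.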

Experiment [11] shares this target. Description: qHTS assay to identify small molecule agonists of the thyrotropin-releasing hormone receptor (TRHR) signaling pathway (AID 1346891; calls by dose curve;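 also: HEK293 cells expressing TRHR with calcium dye readout; series mostly up to about 58 µM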). The essentials: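 HEK293/TRHR cells, 1500 per well, 18 h 37 °C; Ca dye 2 h 37 °C; pin-tool compound addition (agonist mode); kinetic fluorescence 3 min, 1 s reads; 15 concentrations, triplicate.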
Experiment [12] in a line: Human pregnane X receptor (PXR) small molecule agonists, qHTS cell viability counter screen (AID 1346977). Also: nearly all actives have a fitted effect of over 50% in size. Also: potency is read from the fitted curve at half-maximal effect. The essentials: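 Fluorescence read-out (CellTiter-Fluor) of viability in PXR-Luc HepG2 cells, multiplexed with the luciferase agonist read. Compounds in DMSO added after 5hr plating; 24hr total exposure at 37C, 5% CO2.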
Experiment [13] can be described thus: Caspase-3/7 induction in CHO-K1 cells by small molecules, qHTS cell viability counter screen (AID 1346979). Also: nearly all actives have a fitted effect of over 35% in size. Also: potency is read from the fitted curve at half-maximal effect. The essentials: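 CHO-K1 wt, 1,500 cells/well; 5hr pre-incubation 37C/5% CO2; compound pin transfer (DMSO); 16hr exposure; CellTiter-Fluor added, 1hr, fluorescence read.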
Experiment [14] in a line: Caspase-3/7 induction in CHO-K1 cells by small molecules, qHTS assay (AID 1346980). Also: nearly all actives have a fitted effect of over 15% in size. The essentials: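 Wild-type CHO-K1 cells exposed to compounds for 17hr at 37 C, 5% CO2. Caspase-3/7 activity then measured by Caspase-Glo 3/7 luminescence after 30min at room temperature.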
Experiment [15] is described as follows: Caspase-3/7 induction in HepG2 cells by small molecules, qHTS cell viability counter screen (AID 1346981). Also: nearly all actives have a fitted effect of over 30% in size. Also: potency is read from the fitted curve at half-maximal effect. The essentials:
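Multiplexed with the caspase-3/7 assay: HepG2 cells, 16 hr compound treatment, CellTiter-Fluor viability detection by fluorescence.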

Experiment [16] deals with Nuclear receptor subfamily 1 group I member 2 (Homo sapiens) (UniProt O75469). Kind of experiment: Human pregnane X receptor (PXR) small molecule agonists, qHTS assay (AID 1346982). Also: nearly all actives have a fitted effect of over 35% in size. Also: potency is read from the fitted curve at half-maximal effect. The essentials:
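We seeded PXR-Luc HepG2 cells in assay medium containing 5% charcoal-stripped FBS, added compounds 5 hr later, incubated 24 hr, and read luminescence with ONE-Glo reagent.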

For experiment [17], the target named is Nuclear receptor subfamily 1 group I member 2 (Rattus norvegicus) (UniProt Q9R1A7). Kind of experiment: Rat pregnane X receptor (rPXR) activation by small molecules, qHTS assay (AID 1346983). Also: nearly all actives have a fitted effect of over 20% in size. As to conditions: rPXR luciferase reporter cells, One-Glo luminescence, 24 h; stronger effect = higher value. A digest of the protocol: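 Cell-based rPXR activation assay: rPXR cells, 2,000 per well, rested 5hr at 37 C, then exposed to compounds in DMSO for 24 hr at 37 C. Luciferase activity read by One-Glo luminescence after 30 min at room temperature.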

For experiment [18], the target named is Nuclear receptor subfamily 1 group I member 2 (Homo sapiens) (UniProt O75469). Description: CYP3A4 induction through human pregnane X receptor (PXR) by small molecules, qHTS assay (AID 1346984). Also: nearly all actives have a fitted effect of over 40% in size. The essentials:
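qHTS, concentration-response format: HepG2 DPX-2 line, PXR/CYP3A4-luc. Exposure 24 h, 37C. Substrate Luciferin-IPA 3uM final, 3 h. Detection One-Glo, 30 min RT.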

The target is the same in experiment [19]. Kind of experiment: Human pregnane X receptor (PXR) activation by small molecules, qHTS assay (AID 1346985). Also: nearly all actives have a fitted effect of over 40% in size. A digest of the protocol: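 DPX-2 cells (HepG2 co-transfected with a PXR response element and a CYP3A4-promoter luciferase construct) were seeded at 2,000 per well, rested 5 hr at 37C, then exposed to DMSO-dissolved compounds for 24 hr. Activation was read as luciferase luminescence.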

A short description of experiment [20]: Caspase-3/7 induction in HepG2 cells by small molecules, qHTS assay (AID 1346978). Also: nearly all actives have a fitted effect of over 15% in size. The essentials:
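Wild-type HepG2 cells, 2,000/well, settled 5 hr at 37 C and 5% CO2, then compound-treated for 17 hr; caspase-3/7 activity read by luminescent Caspase-Glo 3/7 after 30 min at room temperature.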

Where “and” joins values, the source holds several entries; their conditions need not be identical. Equal values may be shown once. Results filed as inconclusive are left out. Some structures have more than one record in an assay (separate samples or runs), and their calls can disagree. Calls of active or inactive are those of the source. Unless noted, calls follow the shape of the dose curve; as a rule, active = well fitted curve in the direction sought with a large enough effect in the repeat runs; inconclusive = weak or mixed curves; inactive = no such curve, though single readings can be large; an effect the other way counts as inactive or inconclusive.
% is scaled to controls: 0 for no effect and ±100 for the full control effect.

Sequence of Progesterone receptor (Homo sapiens) (P06401 whole entry, looked up): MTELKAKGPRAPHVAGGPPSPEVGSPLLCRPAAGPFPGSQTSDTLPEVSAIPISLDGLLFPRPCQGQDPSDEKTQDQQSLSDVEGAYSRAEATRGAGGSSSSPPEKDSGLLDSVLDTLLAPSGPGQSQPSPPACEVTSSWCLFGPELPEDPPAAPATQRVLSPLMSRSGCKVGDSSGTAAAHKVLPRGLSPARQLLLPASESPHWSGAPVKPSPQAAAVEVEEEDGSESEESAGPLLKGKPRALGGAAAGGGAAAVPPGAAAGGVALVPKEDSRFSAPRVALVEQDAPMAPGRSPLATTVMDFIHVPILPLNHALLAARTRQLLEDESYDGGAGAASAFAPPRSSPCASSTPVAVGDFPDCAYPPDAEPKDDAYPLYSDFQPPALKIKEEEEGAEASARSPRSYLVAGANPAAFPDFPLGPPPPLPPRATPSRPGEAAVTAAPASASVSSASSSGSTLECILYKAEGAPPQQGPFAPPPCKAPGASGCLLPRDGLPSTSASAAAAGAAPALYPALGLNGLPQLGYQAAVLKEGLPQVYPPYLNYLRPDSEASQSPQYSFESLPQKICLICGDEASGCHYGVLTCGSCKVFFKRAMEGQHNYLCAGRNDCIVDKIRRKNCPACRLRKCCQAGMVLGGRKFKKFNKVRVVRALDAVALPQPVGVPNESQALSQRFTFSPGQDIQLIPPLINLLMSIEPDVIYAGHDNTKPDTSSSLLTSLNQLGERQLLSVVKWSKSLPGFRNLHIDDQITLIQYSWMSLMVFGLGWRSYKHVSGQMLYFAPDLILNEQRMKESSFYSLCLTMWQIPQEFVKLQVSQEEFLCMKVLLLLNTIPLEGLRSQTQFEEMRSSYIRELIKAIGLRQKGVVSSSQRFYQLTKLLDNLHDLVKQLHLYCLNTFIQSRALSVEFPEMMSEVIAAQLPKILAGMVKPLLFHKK
Sequence of Thyrotropin-releasing hormone receptor (Homo sapiens) (P34981 whole entry, looked up): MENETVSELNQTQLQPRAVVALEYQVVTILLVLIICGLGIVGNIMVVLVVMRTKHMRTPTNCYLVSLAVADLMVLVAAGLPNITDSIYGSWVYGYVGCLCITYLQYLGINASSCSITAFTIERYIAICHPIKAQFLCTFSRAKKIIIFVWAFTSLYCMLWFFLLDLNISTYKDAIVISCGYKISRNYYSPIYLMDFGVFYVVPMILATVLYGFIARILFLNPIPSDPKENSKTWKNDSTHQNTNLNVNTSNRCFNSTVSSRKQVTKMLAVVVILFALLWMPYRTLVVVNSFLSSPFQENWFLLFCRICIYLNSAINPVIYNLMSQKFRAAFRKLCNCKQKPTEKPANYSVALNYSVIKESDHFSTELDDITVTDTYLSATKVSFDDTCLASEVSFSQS
Sequence of Thyrotropin receptor (Homo sapiens) (P16473 whole entry, looked up): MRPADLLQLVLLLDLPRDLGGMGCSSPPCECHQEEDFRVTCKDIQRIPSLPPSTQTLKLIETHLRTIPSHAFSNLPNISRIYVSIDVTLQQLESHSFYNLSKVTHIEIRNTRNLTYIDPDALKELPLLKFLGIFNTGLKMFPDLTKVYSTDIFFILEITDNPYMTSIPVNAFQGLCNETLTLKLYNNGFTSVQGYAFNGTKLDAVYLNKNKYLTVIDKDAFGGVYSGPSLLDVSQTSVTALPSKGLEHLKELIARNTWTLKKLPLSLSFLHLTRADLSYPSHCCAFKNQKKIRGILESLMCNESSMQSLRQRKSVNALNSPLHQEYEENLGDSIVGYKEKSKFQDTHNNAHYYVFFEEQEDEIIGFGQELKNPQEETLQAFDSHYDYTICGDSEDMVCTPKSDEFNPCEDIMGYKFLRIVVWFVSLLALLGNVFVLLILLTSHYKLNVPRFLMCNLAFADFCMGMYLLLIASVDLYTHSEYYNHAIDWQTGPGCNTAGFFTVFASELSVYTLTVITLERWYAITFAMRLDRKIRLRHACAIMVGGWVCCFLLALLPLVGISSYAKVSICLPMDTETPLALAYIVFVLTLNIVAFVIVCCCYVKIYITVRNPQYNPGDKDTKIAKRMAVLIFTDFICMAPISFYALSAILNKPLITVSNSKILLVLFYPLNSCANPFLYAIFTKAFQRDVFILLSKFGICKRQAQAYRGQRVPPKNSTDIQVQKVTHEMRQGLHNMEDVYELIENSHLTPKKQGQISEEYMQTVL
Sequence of Nuclear receptor subfamily 1 group I member 2 (Homo sapiens) (O75469 whole entry, looked up): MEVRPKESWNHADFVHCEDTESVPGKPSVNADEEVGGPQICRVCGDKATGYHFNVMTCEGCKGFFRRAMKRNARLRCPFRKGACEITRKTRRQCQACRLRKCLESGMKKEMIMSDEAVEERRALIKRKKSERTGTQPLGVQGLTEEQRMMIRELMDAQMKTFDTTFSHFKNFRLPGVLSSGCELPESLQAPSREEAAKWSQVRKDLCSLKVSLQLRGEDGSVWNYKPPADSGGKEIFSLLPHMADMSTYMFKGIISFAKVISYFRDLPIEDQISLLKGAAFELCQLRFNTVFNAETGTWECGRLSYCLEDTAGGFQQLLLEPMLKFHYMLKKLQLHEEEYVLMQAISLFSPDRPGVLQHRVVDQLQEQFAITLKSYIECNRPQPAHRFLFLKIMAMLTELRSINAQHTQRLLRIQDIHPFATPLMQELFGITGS
Sequence of Nuclear receptor subfamily 1 group I member 2 (Rattus norvegicus) (Q9R1A7 whole entry, looked up): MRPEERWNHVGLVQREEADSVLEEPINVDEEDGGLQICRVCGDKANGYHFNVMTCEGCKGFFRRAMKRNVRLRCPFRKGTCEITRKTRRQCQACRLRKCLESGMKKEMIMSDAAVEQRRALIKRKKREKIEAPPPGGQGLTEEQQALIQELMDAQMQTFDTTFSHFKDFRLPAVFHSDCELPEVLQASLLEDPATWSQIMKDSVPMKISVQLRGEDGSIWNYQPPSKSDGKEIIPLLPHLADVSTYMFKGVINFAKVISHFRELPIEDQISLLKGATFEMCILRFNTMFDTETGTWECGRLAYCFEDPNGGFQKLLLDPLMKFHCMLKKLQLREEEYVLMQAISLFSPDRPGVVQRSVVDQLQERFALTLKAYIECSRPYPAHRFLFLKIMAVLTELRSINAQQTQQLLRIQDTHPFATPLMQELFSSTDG

Turning to `O=C1C=CC(=O)C=C1`, the result in experiment [1] and in experiment [9] was inactive. Besides, the Potency result in experiment [2], in [3], in experiment [4], in experiment [5], in experiment [6] and in [7] was “inactive” throughout. Moreover, the Potency result in experiment [8], in experiment [10], in [11], in experiment [12], in [13] and in [14] was “inactive” throughout. Further, the Potency result in experiment [15] and in experiment [16] was “inactive” throughout.

As to `CCC(C)(C)c1ccc(O)cc1`, the molecule was called inactive in [1], in experiment [9], in experiment [18] and in experiment [19]. Also, the Potency result in experiment [2], in experiment [3], in experiment [4], in experiment [5], in experiment [6] and in experiment [7] was “inactive” each time. Further, the Potency result in experiment [8], in [10], in experiment [11], in experiment [12], in experiment [14] and in [15] was “inactive” each time. The Potency result in experiment [16] was “inactive”. Moreover, in experiment [17], the max activation is -0.805% (inactive).

`C=CC(=O)OCCO`: the call in [1] and in experiment [9] was inactive. For the same molecule, the Potency entry in [2], in experiment [3], in experiment [4], in [5], in experiment [6] and in experiment [7] was “inactive” throughout. Also, the Potency result in [8], in experiment [10], in experiment [11], in experiment [12], in [20] and in experiment [14] was “inactive” in each case. Moreover, the Potency entry in [16] is “inactive”. For the same molecule, the Potency in [13] is 55.3 µM (active).

`N[C@@H](Cc1ccc(N(CCCl)CCCl)cc1)C(=O)O`: the result in experiment [1] and in [9] was inactive. The Potency entry in experiment [2], in experiment [3], in experiment [4], in [5], in experiment [6] and in experiment [7] was “inactive” each time. The Potency entry in [8], in experiment [10], in experiment [11], in experiment [12] and in [14] was “inactive” in each case. The Potency in experiment [13] is 29.4 µM (active) and 26.6 µM (active); in experiment [15], 26.2 µM (active). Also, in [17], the max activation was -1.77% (inactive).

With `C=C(C)C(=O)OCC1CO1` (centres undefined), the molecule was called inactive in [1] and in experiment [9]. Moreover, the Potency entry in experiment [2], in experiment [3], in [4], in experiment [5], in experiment [6] and in experiment [7] was “inactive” in each case. The Potency entry in [8], in experiment [10], in [11], in [12], in experiment [20] and in [13] was “inactive” throughout. Also, the Potency entry in [14], in experiment [15] and in experiment [16] was “inactive” in each case.

`COC(=O)c1sccc1S(=O)(=O)NC(=O)Nc1nc(C)nc(OC)n1`: the molecule was classed as inactive in experiment [1] and in experiment [9]. The Potency result in [2], in experiment [3], in experiment [4], in experiment [5], in experiment [6] and in experiment [7] was “inactive” in each case. For the same molecule, the Potency entry in experiment [8], in experiment [10], in experiment [11], in experiment [12], in experiment [20] and in experiment [13] was “inactive” each time. The Potency entry in experiment [14], in experiment [15] and in experiment [16] was “inactive” in each case.

Turning to `NNC(N)=S`, the result in experiment [1] and in [9] was inactive. Also, the Potency entry in [2], in experiment [3], in experiment [7], in experiment [8], in [10] and in [11] was “inactive” in each case. For the same molecule, the Potency is 11.3 µM (active) and 21.7 µM (active) in [4]; 12.7 µM (active) and 24.3 µM (active) in experiment [5]; 43.3 µM (active) in experiment [6]; “inactive and 30.6 µM (active)” in experiment [12]; 25.3 µM (active) and 48.6 µM (active) in experiment [13]; 56.6 µM (active) and 21.7 µM (active) in experiment [16].
